# Results as given in PubChem BioAssay (Tox21).
# Records with an inconclusive call do not appear. A call without a number means that no potency is given here. Activity calls are given as the source filed them. Calls come from the whole dose curve; as a rule, active = well fitted activation curve with a large enough effect in the repeat runs; inconclusive = weak or mixed curves; inactive = flat fitted curve, though single readings scatter.
# Assay: A CellTox Green Cytotoxicity Assay to monitor cytotoxicity in HEK293 cells - 16 hour (AID 1224888); note: nearly all actives have a fitted effect of over 35% in size
# Conditions: CellTox Green fluorescence; series mostly up to 76.8 µM; activity change: at the top concentration
# Source text: National Center for Advancing Translational Sciences [NCATS]
# NIH Chemical Genomics Center [NCGC]
# U.S. Environmental Protection Agency [EPA]
# National Institutes of Environmental Health Sciences [NIEHS]
# National Toxicology Program [NTP]
# Cell-based models are critical for drug discovery. Determining the natural cytotoxic effects resulting from test compounds is an essential research activity. A CellTox Green Cytotoxicity Assay to monitor cytotoxicity in real time of continues cell culture during 40 hours of the compound treatment was used to screen Tox21 10K library compounds in Hek293 cells. CellTox Green Cytotoxicity Assay is a nonlytic, homogeneous, biofluorescent method to measure cytotoxicity in cell culture after experimental manipulation. The assay system uses a proprietary asymmetric cyanine dye that is excluded from viable cells but preferentially stains the dead cell's DNA. […] Viable cells produce no appreciable increases in fluorescence. Therefore, the fluorescence signal produced by the binding interaction with dead cell DNA is proportional to cytotoxicity.
# The mixture of Hek293 cell suspension and reagents were dispensed at 600cells/6 ul/well in 1536-well tissue culture treated black solid bottom plates using a Multidrop dispenser. After the assay plates were incubated at a 37 C/5% CO2 incubator for 5 hours, 23 nL of compounds dissolved in DMSO, positive and negative controls was transferred to the assay plate by a pintool work station. The plates were incubated at 37 C for 40 hours. The fluorescence intensity were measured at 0h, 8h, 16h, 24h, 32h and 40h time points using ViewLux plate reader during compound treatment.
# Potency is the fitted concentration of half-maximal effect.
Compound,Potency,activity change
Brc1nc2ccccc2s1,inactive,–
CCc1cccc2c3c([nH]c12)C(CC)(CC(=O)O)OCC3 (stereo not given),inactive,–
c1ccc2cc3ccccc3cc2c1,inactive,–
Cc1cccc(Nc2ccccc2C(=O)O)c1C,inactive,–
c1ccc2c(c1)[nH]c1ccccc12,inactive,–
Nc1ccc(O)c(N)c1,inactive,–
OC[C@H]1O[C@@H]2O[C@H]3[C@H](O)[C@@H](O)[C@@H](O[C@H]4[C@H](O)[C@@H](O)[C@@H](O[C@H]5[C@H](O)[C@@H](O)[C@@H](O[C@H]6[C@H](O)[C@@H](O)[C@@H](O[C@H]7[C@H](O)[C@@H](O)[C@@H](O[C@H]1[C@H](O)[C@H]2O)O[C@@H]7CO)O[C@@H]6CO)O[C@@H]5CO)O[C@@H]4CO)O[C@@H]3CO,inactive,–
CCO[Si](CCCNC(N)=O)(OCC)OCC,inactive,–
C=CN1CCCC1=O,inactive,–
C[C@]12CC[C@@H]3c4ccc(O)cc4CC[C@H]3[C@@H]1CC[C@@H]2O,inactive,–
CC1=CC(C)(C)Nc2ccccc21,inactive,–
CNC[C@H](O)c1ccc(O)c(O)c1,inactive,–
CCCCCCCCCCC(CO)CCCCCCCC (stereo not given),inactive,–
CCC/C=C/C=O,inactive,–
CC1(C)NC(=O)N(c2ccc([N+](=O)[O-])c(C(F)(F)F)c2)C1=O,inactive,–
OC[C@@H](O)[C@@H](O[C@@H]1O[C@H](CO)[C@H](O)[C@H](O)[C@H]1O)[C@H](O)[C@@H](O)CO,inactive,–
O=C1OC2(c3ccccc31)c1cc(I)c(O)c(I)c1Oc1c2cc(I)c(O)c1I,13.3 µM (active) [middle of 4 runs],–
COCCOCCOCCO,inactive,–
Nc1cc([N+](=O)[O-])ccc1C(=O)O,–,-6.88% (inactive)
CC(=O)[C@H]1CC[C@H]2[C@@H]3CC=C4C[C@@H](O)CC[C@]4(C)[C@H]3CC[C@]12C,inactive,–

Compound,Potency,activity change
NCCOCCO,inactive,–
Cc1ccc(N)c([N+](=O)[O-])c1,inactive,–
C=CC(=O)OCCCC,inactive,–
CCCCCCOCCOCCO,inactive,–
c1ccc2c(c1)ccc1cc3c(ccc4ccccc43)cc12,inactive,–
COc1ccc2nc(N)sc2c1,inactive,–
CCCCCC1C(=O)CCC1CC(=O)OC (stereo not given),inactive,–
O=C(O)COCCN1CCN(C(c2ccccc2)c2ccc(Cl)cc2)CC1 (stereo not given),inactive,–
CC(=O)OC(C)C,inactive,–
CC(C)[C@@H]1CC[C@@H](C)CC1=O,inactive,–
CC(C)[N+](C)(CCOC(=O)C1c2ccccc2Oc2ccccc21)C(C)C,inactive,–
Cc1ccc([N+](=O)[O-])c(C)c1,inactive,–
COC(=O)C(C)Oc1ccc(Oc2ncc(C(F)(F)F)cc2Cl)cc1 (stereo not given),inactive,–
Clc1ccc(Sc2cc(Cl)c(Cl)cc2Cl)cc1,inactive,–
[O-]/[N+](=N\O)c1ccccc1,inactive,–
CCC(Cc1c(I)cc(I)c(N)c1I)C(=O)O (stereo not given),inactive,–
C=C[C@@]1(C)CC(=O)[C@]2(O)[C@@]3(C)[C@@H](O)CCC(C)(C)[C@@H]3[C@H](O)[C@H](OC(C)=O)[C@@]2(C)O1,inactive,–
O=Cc1ccccc1C=O,inactive,–
Cc1ccc(/C(=C\CN2CCCC2)c2ccccn2)cc1,inactive,–
CC(=O)O[C@]1(C(C)=O)CC[C@H]2[C@@H]3C=C(C)C4=CC(=O)CC[C@]4(C)[C@H]3CC[C@@]21C,inactive,–
